Common to all, as to assay: fluorescence anisotropy competition titration; 25 mM sodium phosphate (purification buffer pH 7.2), 225 mM NaCl, 10% v/v glycerol, 5 mM DTT, 0.2 mg/mL BSA, 22 C; low values mean tight binding
Common to all, as to settings: protein: recombinant; tags: N-terminal 6xHis-lipoyl-TEV tag, cleaved; chain copies: 4; dsDNA, one strand shown

The target of assay [1] is T1, Dmp53 (Drosophila melanogaster, UniProt Q9N6D8 1-385).
T1 sequence: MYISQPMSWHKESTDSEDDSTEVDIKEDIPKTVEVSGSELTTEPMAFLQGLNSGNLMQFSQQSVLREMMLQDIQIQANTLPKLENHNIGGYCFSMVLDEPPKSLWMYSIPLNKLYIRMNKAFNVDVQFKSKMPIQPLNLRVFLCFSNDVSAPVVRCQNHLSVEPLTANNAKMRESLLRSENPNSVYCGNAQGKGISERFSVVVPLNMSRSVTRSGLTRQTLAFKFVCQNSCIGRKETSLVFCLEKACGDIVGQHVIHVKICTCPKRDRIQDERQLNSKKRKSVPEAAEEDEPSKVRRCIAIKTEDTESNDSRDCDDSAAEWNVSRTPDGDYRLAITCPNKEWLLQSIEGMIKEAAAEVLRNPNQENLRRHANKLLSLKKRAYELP

In assay [2] the target is T2, Drp53 (Danio rerio, UniProt P79734 1-373).
T2 sequence: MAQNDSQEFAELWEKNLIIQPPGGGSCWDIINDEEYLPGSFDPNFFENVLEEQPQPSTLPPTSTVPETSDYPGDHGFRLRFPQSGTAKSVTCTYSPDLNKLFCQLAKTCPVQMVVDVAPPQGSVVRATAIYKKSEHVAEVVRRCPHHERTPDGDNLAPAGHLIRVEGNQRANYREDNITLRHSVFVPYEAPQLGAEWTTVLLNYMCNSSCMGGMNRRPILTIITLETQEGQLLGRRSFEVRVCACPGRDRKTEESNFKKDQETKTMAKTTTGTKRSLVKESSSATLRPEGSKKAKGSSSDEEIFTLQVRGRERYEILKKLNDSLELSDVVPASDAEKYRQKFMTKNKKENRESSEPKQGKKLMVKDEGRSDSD

The target of assay [3] is Hsp53 (Homo sapiens, UniProt P04637 1-393).
Sequence of Hsp53 (P04637 whole entry): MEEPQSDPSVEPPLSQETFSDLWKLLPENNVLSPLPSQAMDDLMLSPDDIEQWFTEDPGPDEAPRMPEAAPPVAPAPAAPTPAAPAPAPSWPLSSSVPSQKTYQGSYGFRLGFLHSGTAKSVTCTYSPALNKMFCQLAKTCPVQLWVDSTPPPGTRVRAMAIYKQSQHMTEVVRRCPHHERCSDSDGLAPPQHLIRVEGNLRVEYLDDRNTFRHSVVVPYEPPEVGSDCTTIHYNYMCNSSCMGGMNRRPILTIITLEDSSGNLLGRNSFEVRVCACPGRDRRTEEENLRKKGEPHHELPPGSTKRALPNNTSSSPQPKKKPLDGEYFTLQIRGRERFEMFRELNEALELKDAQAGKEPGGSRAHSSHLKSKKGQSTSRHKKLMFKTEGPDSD
Assay [4] concerns the target Xlp53 (Xenopus laevis, UniProt Q7T1D0 1-362).
Assay [5] addresses T3, ΔNp63α (Homo sapiens, UniProt Q9H3D4-2 1-586).
T3 sequence: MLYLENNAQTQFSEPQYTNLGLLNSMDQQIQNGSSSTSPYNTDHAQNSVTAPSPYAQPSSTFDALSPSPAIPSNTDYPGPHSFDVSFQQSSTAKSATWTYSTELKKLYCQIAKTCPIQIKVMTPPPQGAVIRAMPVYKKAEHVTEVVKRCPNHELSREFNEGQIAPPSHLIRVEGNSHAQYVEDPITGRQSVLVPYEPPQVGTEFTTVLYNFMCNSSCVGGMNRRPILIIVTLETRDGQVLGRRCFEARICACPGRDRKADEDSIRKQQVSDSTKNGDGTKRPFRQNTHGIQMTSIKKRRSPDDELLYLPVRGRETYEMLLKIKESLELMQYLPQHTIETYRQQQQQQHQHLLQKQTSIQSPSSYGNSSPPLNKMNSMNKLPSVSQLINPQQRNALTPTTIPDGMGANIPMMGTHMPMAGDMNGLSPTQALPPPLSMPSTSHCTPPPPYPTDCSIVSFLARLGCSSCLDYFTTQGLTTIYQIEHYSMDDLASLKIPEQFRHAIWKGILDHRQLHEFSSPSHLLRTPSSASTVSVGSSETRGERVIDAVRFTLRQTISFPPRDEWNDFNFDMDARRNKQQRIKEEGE

Assay [6] addresses T4, ΔNp63β (Homo sapiens, UniProt Q9H3D4-4 1-461).
T4 sequence: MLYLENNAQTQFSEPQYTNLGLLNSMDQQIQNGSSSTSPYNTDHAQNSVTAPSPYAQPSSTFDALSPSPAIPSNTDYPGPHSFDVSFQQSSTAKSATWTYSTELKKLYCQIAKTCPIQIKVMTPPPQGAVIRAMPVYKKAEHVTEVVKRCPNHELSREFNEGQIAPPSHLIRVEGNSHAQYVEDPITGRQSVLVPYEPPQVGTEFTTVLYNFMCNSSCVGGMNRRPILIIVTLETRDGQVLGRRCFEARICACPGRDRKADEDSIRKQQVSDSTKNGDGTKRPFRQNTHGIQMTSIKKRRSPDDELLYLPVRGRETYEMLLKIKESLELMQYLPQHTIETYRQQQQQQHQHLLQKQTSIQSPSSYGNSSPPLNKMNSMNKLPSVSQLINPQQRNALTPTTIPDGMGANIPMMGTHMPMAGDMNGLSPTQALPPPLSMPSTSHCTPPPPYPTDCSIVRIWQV

For assay [7], the target named is T5, ΔNp63γ (Homo sapiens, UniProt Q9H3D4-6 1-393).
T5 sequence: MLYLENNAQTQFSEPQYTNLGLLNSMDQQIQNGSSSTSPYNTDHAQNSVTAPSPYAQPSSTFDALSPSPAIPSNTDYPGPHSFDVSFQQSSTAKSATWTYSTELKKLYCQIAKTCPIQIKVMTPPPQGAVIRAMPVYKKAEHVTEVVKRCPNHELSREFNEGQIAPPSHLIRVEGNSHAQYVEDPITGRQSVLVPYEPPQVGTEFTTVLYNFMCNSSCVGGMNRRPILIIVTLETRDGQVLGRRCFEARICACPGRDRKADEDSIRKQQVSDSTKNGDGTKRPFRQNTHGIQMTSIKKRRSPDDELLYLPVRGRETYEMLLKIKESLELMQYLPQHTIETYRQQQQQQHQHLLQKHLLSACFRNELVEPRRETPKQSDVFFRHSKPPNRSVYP

For assay [8], the target named is T6, ΔNp73β (Homo sapiens, UniProt O15350-9 1-450).
T6 sequence: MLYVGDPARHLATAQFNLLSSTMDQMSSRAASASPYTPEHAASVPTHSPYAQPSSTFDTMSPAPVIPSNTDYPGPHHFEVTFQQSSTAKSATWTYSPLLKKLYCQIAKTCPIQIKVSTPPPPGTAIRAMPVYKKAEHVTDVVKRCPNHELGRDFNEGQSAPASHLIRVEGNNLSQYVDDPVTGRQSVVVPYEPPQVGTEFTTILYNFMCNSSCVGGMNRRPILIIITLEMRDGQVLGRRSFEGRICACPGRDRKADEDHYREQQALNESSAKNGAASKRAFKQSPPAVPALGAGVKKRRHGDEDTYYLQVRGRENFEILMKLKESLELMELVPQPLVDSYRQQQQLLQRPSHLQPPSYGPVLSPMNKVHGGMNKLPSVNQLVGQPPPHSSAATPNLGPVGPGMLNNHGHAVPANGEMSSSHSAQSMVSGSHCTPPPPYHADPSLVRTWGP

Assay [9] deals with Mmp53 (Mus musculus, UniProt P02340 1-390).
Sequence of Mmp53 (P02340 whole entry): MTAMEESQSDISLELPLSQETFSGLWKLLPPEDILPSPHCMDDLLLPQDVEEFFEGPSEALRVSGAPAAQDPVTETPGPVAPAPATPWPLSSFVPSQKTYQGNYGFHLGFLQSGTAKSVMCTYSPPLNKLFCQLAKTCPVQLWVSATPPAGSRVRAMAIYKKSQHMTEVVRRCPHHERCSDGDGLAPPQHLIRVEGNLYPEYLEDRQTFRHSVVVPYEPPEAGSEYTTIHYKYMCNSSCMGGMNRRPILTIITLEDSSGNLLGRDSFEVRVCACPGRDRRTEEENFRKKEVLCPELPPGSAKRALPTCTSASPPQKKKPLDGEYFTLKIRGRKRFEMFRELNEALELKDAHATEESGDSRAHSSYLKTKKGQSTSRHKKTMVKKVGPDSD
Assay [10] has as its target T7, p73CT (Homo sapiens, UniProt O15350 104-383).
T7 sequence: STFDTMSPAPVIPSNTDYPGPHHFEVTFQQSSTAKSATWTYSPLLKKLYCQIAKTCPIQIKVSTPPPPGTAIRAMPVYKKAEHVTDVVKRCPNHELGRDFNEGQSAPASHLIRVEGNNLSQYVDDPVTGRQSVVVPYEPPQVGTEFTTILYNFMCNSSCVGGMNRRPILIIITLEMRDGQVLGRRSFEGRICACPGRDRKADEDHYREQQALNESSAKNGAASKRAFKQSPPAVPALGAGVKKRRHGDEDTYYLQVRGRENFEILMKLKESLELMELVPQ

The values below come from article PMC2807882, “Conservation of DNA-binding specificity and oligomerisation properties within the p53 family”.

Sequence of Xlp53 (Q7T1D0 entry or part of it): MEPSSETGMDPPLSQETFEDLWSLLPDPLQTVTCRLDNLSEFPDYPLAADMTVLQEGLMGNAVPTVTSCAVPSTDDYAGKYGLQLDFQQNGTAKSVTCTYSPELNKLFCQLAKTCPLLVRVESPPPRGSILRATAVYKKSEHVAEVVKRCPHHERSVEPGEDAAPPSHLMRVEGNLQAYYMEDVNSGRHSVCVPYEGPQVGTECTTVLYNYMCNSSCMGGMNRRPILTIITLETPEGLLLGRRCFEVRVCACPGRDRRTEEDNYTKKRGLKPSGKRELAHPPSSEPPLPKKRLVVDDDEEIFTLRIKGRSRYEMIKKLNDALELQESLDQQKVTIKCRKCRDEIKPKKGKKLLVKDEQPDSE

For CGCTGACATGTCCGGACATGTCCCGC, the binding signal in [1] was determined as 0.02 delta log10 Kd; in [2] it was 0.22 delta log10 Kd; in assay [3] it was 0.16 delta log10 Kd; in [4] it was 0.13 delta log10 Kd; in [5], 0.08 delta log10 Kd; in [6], 0.1 delta log10 Kd. Also, the binding signal in assay [7] is 0.1 delta log10 Kd; in [8] it was 0.11 delta log10 Kd; in assay [9], 0.18 delta log10 Kd; in assay [10], 0.09 delta log10 Kd.

As to CGCGGACATGACCGGACATGTCCCGC, the binding signal in assay [1] stood at 0.24 delta log10 Kd; in assay [3], 0.42 delta log10 Kd; in assay [4], 0.43 delta log10 Kd; in assay [5] it was 0.43 delta log10 Kd; in assay [6], 0.62 delta log10 Kd; in assay [7], 0.72 delta log10 Kd. The binding signal turned out to be 0.78 delta log10 Kd in [8] and 0.57 delta log10 Kd in [10].

For CGCGGACCTGTCCGGACATGTCCCGC, the binding signal in [1] stood at 0.54 delta log10 Kd; in assay [2], 0.77 delta log10 Kd; in assay [3], 0.45 delta log10 Kd; in assay [4] it was 0.48 delta log10 Kd; in assay [5] it was 0.3 delta log10 Kd; in assay [6] it was 0.57 delta log10 Kd. In addition, the binding signal in [7] was 0.58 delta log10 Kd; in assay [8], 0.64 delta log10 Kd; in assay [9], 0.4 delta log10 Kd; in [10], 0.56 delta log10 Kd.

As for CGCGGACACGTCCGGACATGTCCCGC, the binding signal in assay [1] came to 0.25 delta log10 Kd; in assay [2], 0.65 delta log10 Kd; in assay [3], 0.53 delta log10 Kd; in assay [4], 0.7 delta log10 Kd; in assay [5], 0.25 delta log10 Kd; in assay [6] it was 0.57 delta log10 Kd. Also, the binding signal amounted to 0.52 delta log10 Kd in [7], 0.62 delta log10 Kd in [8], 0.36 delta log10 Kd in assay [9] and 0.58 delta log10 Kd in [10].

As to CGCGGACATGTCAGGACATGTCCCGC, the binding signal stood at 0.14 delta log10 Kd in assay [1]; 0.32 delta log10 Kd in assay [2]; 0.31 delta log10 Kd in assay [3]; 0.27 delta log10 Kd in assay [4]; 0.09 delta log10 Kd in assay [5]; 0.13 delta log10 Kd in assay [6]. Moreover, the binding signal in [7] is 0.13 delta log10 Kd; in [8] it was 0.27 delta log10 Kd; in assay [9] it was 0.2 delta log10 Kd; in assay [10], 0.2 delta log10 Kd.

Regarding CGCGGACAAGTCCGGACATGTCCCGC, the binding signal in [1] turned out to be 0.22 delta log10 Kd; in assay [2], 0.35 delta log10 Kd; in assay [3] it was 0.16 delta log10 Kd; in assay [4], 0.18 delta log10 Kd; in [5] it was 0.02 delta log10 Kd; in assay [6], 0.15 delta log10 Kd. Besides, the binding signal worked out at 0.19 delta log10 Kd in assay [7], 0.12 delta log10 Kd in assay [8], 0.27 delta log10 Kd in [9] and 0.19 delta log10 Kd in assay [10].

On to CGCGTACATGTCCGGACATGTCCCGC, for which the binding signal is 0.12 delta log10 Kd in assay [1]; 0.21 delta log10 Kd in [2]; 0.21 delta log10 Kd in assay [3]; 0.13 delta log10 Kd in [4]; 0.08 delta log10 Kd in assay [5]; 0.23 delta log10 Kd in [6]. Besides, the binding signal stood at 0.21 delta log10 Kd in assay [7], 0.24 delta log10 Kd in assay [8], 0.19 delta log10 Kd in assay [9] and 0.24 delta log10 Kd in assay [10].
